# From PubChem BioAssay
# An excerpt weighted towards active compounds, which were near 7.3% of everything screened.
# SMN2 splice up = enhancers of SMN2 splice variant expression. HEK293 SMN2-luciferase splicing reporter, luminescence, 30-36 h. Potency, µM (titrated, usually from 46.1 µM), without a hit: at the top dose activity change, positive = activation, hits mostly activators. 210,000 tested, 2.8% active; further: % of control where 0% means no effect; nearly all actives have a fitted effect of over 55% in size
#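 qHTS luciferase splicing reporter: luminescence rises when SMN2 exon 7 is included in transfected HEK293 cells. Compound exposure lasted 30-36 h at 37C, with 4.5 mM final sodium butyrate as control, followed by a ONE-Glo read.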
# FLuc modulator = counter-screen for miR-21 project: firefly luciferase inhibitors or activators | P08659 | purified FLuc, Km substrates, luminescence inhibition | Potency, µM (top dose mostly 57.5 µM), without a hit: at the highest dose activity change, negative = inhibition, hits mostly inhibitors | 360,000 tested, 6.9% active | AID 588342;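 further: plate controls were vehicle for no effect and reference inhibitor for full effect; nearly all actives have a fitted effect of over 55% in size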
# Target sequence (P08659 whole entry, looked up): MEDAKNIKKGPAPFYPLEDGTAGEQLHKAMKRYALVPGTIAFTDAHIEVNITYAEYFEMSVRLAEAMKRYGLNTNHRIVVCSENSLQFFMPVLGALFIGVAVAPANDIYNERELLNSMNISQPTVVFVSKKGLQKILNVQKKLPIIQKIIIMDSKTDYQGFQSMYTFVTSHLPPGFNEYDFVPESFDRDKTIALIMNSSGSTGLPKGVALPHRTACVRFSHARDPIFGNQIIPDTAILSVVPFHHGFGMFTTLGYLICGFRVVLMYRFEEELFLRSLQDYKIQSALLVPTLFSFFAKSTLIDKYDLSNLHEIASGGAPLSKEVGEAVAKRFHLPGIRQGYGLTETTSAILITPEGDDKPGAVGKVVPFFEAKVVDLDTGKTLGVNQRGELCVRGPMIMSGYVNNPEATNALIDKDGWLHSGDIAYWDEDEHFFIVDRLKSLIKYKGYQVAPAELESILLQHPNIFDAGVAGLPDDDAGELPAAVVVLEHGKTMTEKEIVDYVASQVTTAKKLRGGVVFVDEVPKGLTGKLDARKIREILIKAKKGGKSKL
#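 Biochemical qHTS of compounds, final roughly 60 µM downward over six points, against 10 nM purified firefly luciferase using Km concentrations of substrates (10 uM D-luciferin, 10 uM ATP) in Tris acetate pH 7.5 buffer; luminescence output.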
# Rab9 promoter act = activators of Rab9 promoter. Huh7 Rab9 promoter-luciferase reporter, luminescence, 24 h. Potency, µM (top dose mostly 9.22 µM), inactives show at the highest dose activation, negative = inhibition, usual class: activators. 320,000 tested, 2.8% active. AID 485297; further: % of control where 0% means no effect; nearly all actives have a fitted effect of over 60% in size
#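 Cell-based reporter: Huh7 stable for Rab9 promoter-driven luciferase, plated in reduced-serum medium with 10% FBS at 1500 cells/well, compound-treated 24 h at 37 °C, luminescence read after 10 min reagent.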
# ELG1 genotoxic = induces genotoxicity in HEK293T cells with luciferase-tagged ELG1; HEK293T ELG1-luciferase reporter, luminescence, 16 h; Potency, µM (top dose mostly 46 µM), for the others: at the highest dose activity change, positive = activation, actives largely listed as activators; 330,000 tested, 1.3% active; AID 504466; further: % of control where 0% means no effect; nearly all actives have a fitted effect of over 60% in size
#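 16 hr compound incubation (37 °C, 5% CO2) of HEK293T cells carrying luciferase-tagged ELG1; luciferase then measured by ONE-Glo luminescence after 30 min at RT.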
# Luc counter = Kinase-Glo luciferase inhibition (counter-screen). Q27757. Kinase-Glo luciferase, ATP luminescence, 8 min. Potency, µM (top dose mostly 38.3 µM), inactives show at the highest dose activity change, negative = inhibition, most hits filed as inhibitors. 200,000 tested, 0.28% active. AID 1379; further: on the % scale 0 is the no-effect control and ±100 the full control effect; nearly all actives have a fitted effect of over 60% in size
#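 Inhibition of Kinase-Glo luciferase light generation was assessed at 10 uM ATP in pH 7.2 imidazole buffer, with luminescence measured after eight minutes at ambient temperature.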
# NPC1 prom act = activates the NPC1 promoter; AID 485313; Huh7 NPC1 promoter luciferase reporter, 24 h; 320,000 tested, 2.4% active; Potency, µM (doses to about 9.22 µM), for the others: at the highest dose activation, most hits filed as activators; further: % of control where 0% means no effect; nearly all actives have a fitted effect of over 60% in size
#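 Huh7 cells stably carrying NPC1 promoter–luciferase, plated in Opti-MEM with 10% FBS for 2 h, were exposed to compound in DMSO for 24 h at 37 °C; luciferase reagent was added for 10 min and luminescence read.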
# * = called active by the depositor; ? = inconclusive; nt = no result shown; [ ] = dose if it differs, or a comment. The call rests on the fitted dose curve; in most records, active means well fitted curve in the direction sought with a large enough effect; inconclusive means small, poorly fitted or top-dose-only effect, or another doubt; inactive means no such curve, though single readings can be large; an effect the other way counts as inactive or inconclusive. Potency means the concentration at half of the fitted maximal effect.
SMILES,SMN2 splice up,FLuc modulator,Rab9 promoter act,ELG1 genotoxic,Luc counter,NPC1 prom act
CC(=O)N(/N=C1\Sc2ccccc2C1=O)c1ccccc1C,?,10.7µM*,3.16µM*,?,-6.7%,?
CCOc1ccc(-c2cc(C(=O)NCc3ccc(C)cc3)c3ccccc3n2)cc1,nt,-13.6%,nt,nt,nt,nt
Cc1cc(C)cc(OCC(=O)Nc2nonc2NC(=O)COc2cc(C)cc(C)c2)c1,-2.1%,-2.4%,-5.7%,-1.3%,1.1%,-2.1%
Cc1cccc(OCC2=NS(=O)(=O)c3ccccc3N2)c1,15.8%,19µM*,26.8%,15.0%,-1.2%,28.0%
O=C(N/N=C\c1ccc(Cl)cc1)c1sccc1-n1cccc1,-7.2%,2.4%,17.4%,-0.1%,0.8%,29.1%
Cc1ccc(NC(=O)CSc2nc3ccc(NC(=O)CCc4ccccc4)cc3s2)cc1,nt,-1.1%,nt,nt,nt,nt
O=C(NCc1ccccc1)c1ccc2nc(N3CCOCC3)sc2c1,nt,?,20.4%,8.5%,nt,1.2%
COc1ccc(-c2cc(C(=O)N3CCCCC3C)no2)cc1OC (configuration not stated),7.7%,-15.4%,nt,nt,nt,nt
Cc1cc(NC(=O)c2ccc(F)cc2)no1,nt,16.9µM*,?,?,nt,?
COc1ccc(-n2nc3cc(C)c(NC(=O)c4ccc(-c5ccc(Br)cc5)o4)cc3n2)cc1,0.6%,?,nt,nt,nt,nt
CCOC(=O)CC1COCCN1C(=O)c1ccc2oc(Cc3ccccc3)nc2c1 (configuration not stated),nt,12µM*,3.16µM*,?,nt,?
N/C(=N\OC(=O)CSc1ccccc1)c1ccccn1,nt,13.5µM*,26.7%,?,nt,27.4%
COc1ccc(C(=O)COC(=O)CCCC(=O)Nc2ccc(C(C)=O)cc2)cc1,9.1%,5.36µM*,nt,nt,nt,nt
COc1ccccc1OCCNC(=O)CNC(=O)c1ccc2c(c1)OCO2,nt,-0.6%,7.8%,0.5%,nt,0.4%
CC(C)Cn1c(=O)c2ccccc2n2c(CCC(=O)NCc3ccccc3Cl)nnc12,-0.2%,-2.8%,nt,nt,nt,nt
CC1CCN(C(=O)c2ccc3c(c2)N(Cc2ccccc2F)C(=O)c2ccccc2S3(=O)=O)CC1,-1.2%,4.7%,nt,nt,nt,nt
COc1cc2ccccc2cc1C(=O)Nc1ccc(O)cc1,nt,1.07µM*,2µM*,10.3µM*,nt,1.41µM*
CCCCc1ccc(NC(=O)N[C@@H](CC(C)C)C(=O)O)cc1,nt,-2.0%,-1.1%,0.5%,nt,-4.5%
CC1=C(C(=O)Nc2ccc(Cl)cc2)C(C(C)C)n2nc(SCc3cccc(C)c3)nc2N1 (configuration not stated),11.8%,0.4%,nt,nt,nt,nt
Cc1ccc2nc(-c3ccccc3)cc(C(=O)NCCCn3ccnc3)c2c1,nt,21.3µM*,0.3%,-1.6%,-0.4%,1.3%
O=C(NCCc1ccc(F)cc1)NC12CC3CC(CC(C3)C1)C2,nt,10.7µM*,3.55µM*,?,nt,2.51µM*
CCc1ccccc1NC(=O)c1cc(-c2ccc(OC)cc2)on1,2.5%,-0.8%,12.3%,2.0%,nt,2.7%
CCCCc1ccc(NC(=O)CC(C)C)cc1,?,19µM*,?,?,-5.6%,?
O=C(c1ccc([N+](=O)[O-])cc1)N1CCN(c2ccc(Nc3ccccc3)nn2)CC1,nt,3.2%,nt,nt,nt,nt
CCCCNC(=O)c1cc(-c2ccc(F)cc2)on1,25.1µM*,9.53µM*,3.98µM*,?,2.3%,3.55µM*
SMILES,SMN2 splice up,FLuc modulator,Rab9 promoter act,ELG1 genotoxic,Luc counter,NPC1 prom act
CC(=O)c1sc(NC(=O)c2cccnc2Cl)nc1C,nt,?,21.9%,6.8%,-11.7%,10.9%
CCCS(=O)(=O)N1CCC(C(=O)NC2CCC(C)CC2)CC1 (configuration not stated),nt,-16.4%,3.98µM*,?,nt,?
CC(C)(C)c1ccc(-c2noc(CCC(N)=O)n2)cc1,-43.1%,6.01µM*,-31.9%,-10.6%,0.2%,-26.3%
Cc1cc(C)c(NC(=O)C2CCN(C(=O)N3CC(C)Oc4ccc(Cl)cc43)CC2)c(C)c1 (configuration not stated),nt,-8.5%,nt,nt,nt,nt
O=C(NCc1ccccc1)c1nc2ccccc2s1,-12.2%,?,3.5%,4.7%,-1.7%,-1.9%
COc1cccc(Cn2c(CNC(=O)CCc3ccccc3)nc3cccnc32)c1,nt,0.9%,nt,nt,nt,nt
CCCCc1cc2c(cn1)=C(OC(=O)c1ccc(Cl)nc1)C(C)(OC(=O)CC)C(=O)C=2 (configuration not stated),-7.1%[9.22 µM],nt,nt,nt,-4.0%[7.66 µM],nt
O=C(N/N=C/C(Br)=C/c1ccccc1)C1CC1,nt,?,2.82µM*,10.3%,5.2%,29.4%
Cc1ccc(/C=c2\sc3nc(-c4cccnc4)nn3c2=O)cc1,16.9%,4.78µM*,7.5%,8.5%,1.3%,9.1%
Cc1ccc(S(=O)(=O)Nc2nc3ccccc3s2)cc1,17.1%,1.0%,0.6%,0.6%,-1.9%,-0.4%
COc1ccc(/C=C/C(=O)N2CCC(c3nc4ccccc4o3)CC2)cc1OC,nt,-3.1%,nt,nt,nt,nt
c1ccc(N2CCN(c3nc4cc5c(cc4s3)OCCO5)CC2)cc1,10µM*,?,?,5.4%,2.2%,?
CCCCOc1ncnc2c1[nH]c1ccc(OC)cc12,?,1.69µM*,1.41µM*,?,-4.1%,0.562µM*
COC(=O)CNc1c(-c2ccccn2)nc2ccc(Br)cn12,5.01µM*,3.38µM*,0.891µM*,1.3µM*,-27.4%,1.58µM*
CS(=O)(=O)N(CC(=O)O)c1ccccc1,nt,nt,nt,nt,1.1%,nt
COc1ccc(C(=O)Nc2ccc(C(=O)NCCc3ccccc3)cc2)cc1,nt,-6.2%,-1.9%,5.8%,-1.2%,-2.9%
CC(C)(C)c1ccc(C(=O)Nc2cccc3ncccc23)cc1,nt,13.5µM*,4.7%,-4.5%,nt,-1.8%
COc1cc(/C=N/Nc2nc(Nc3ccc(C)cc3)nc(-n3nc(C)cc3C)n2)cc(OC)c1OC,12.8%,?,-8.2%,-27.0%,-2.8%,4.6%
COCCNc1oc(/C=C/c2ccc(F)cc2)nc1C#N,19.8%,?,nt,nt,nt,nt
Cc1ccnc(NC(=O)C2CC(=O)N(Cc3ccccc3)C2)c1 (configuration not stated),nt,6.01µM*,-4.6%,3.26µM*,nt,-2.3%
CCCCCn1cc2c(c1-c1ccc(Br)cc1)c(=O)n(C)c(=O)n2C,3.5%,2.9%,nt,nt,nt,nt
CCCCOc1ncnc2c1[nH]c1ccccc12,-76.6%,10.7µM*,-12.9%,0.4%,-2.8%,-5.2%
